Rows were chosen to be rich in hits. Some 4.7% of all compounds tested hit in one or more screens of this group.
PfHsp90 yeast 2 = inhibits growth of yeast expressing Plasmodium falciparum Hsp90 | inhibition, % at 9.4 µM | actives 0.32% (n = 310,000) | AID 504621 | S. cerevisiae expressing PfHsp90, BacTiter-Glo ATP, 48 h; yeast lacking PDR1 and PDR3 efflux regulators;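 active means every replicate shows inhibition above about 80%, whatever the replicate mean, limit read from the data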;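 further: 0% = DMSO neutral controls and 100% = 20 µM radicicol positive controls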
SKKanGAS inh = inhibitors of SKKanGAS S. pyogenes growth in kanamycin (SK-promoter or general growth effect). BacTiter-Glo, 6 h. inhibition, % at 7.5 µM. actives 1.3% (n = 300,000);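 active means mean replicate score, as percent of positive control median, at least 50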;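 further: strain carries kanamycin resistance gene driven by streptokinase promoter and grows in 40 µg/ml kanamycin; loss of luminescence reflects streptokinase promoter inhibition or plain growth inhibition; 0% = median of DMSO wells and 100% = positive control at its reference dose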
tim23-1 inh = inhibits growth of tim23-1 mutant yeast. S. cerevisiae tim23-1 growth, BacTiter-Glo luminescence, 24 h. inhibition, % at 20 µM. actives 1.3% (n = 330,000);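 active means growth inhibition of the mutant yeast at or above 50%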;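 further: temperature-sensitive mutant grown at 25 °C; plate controls were DMSO-treated mutant yeast for no effect and medium wells lacking yeast for full effect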
TIM10 inh = TIM10 yeast growth inhibition | S. cerevisiae TIM10 strain growth, BacTiter-Glo luminescence, 24 h | inhibition, % at 10 µM | actives 1.4% (n = 330,000);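 active means inhibition of 40% or more at the single tested concentration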;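 further: wild-type TIM10 isogenic control strain grown at permissive 25 °C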
tim10-1 inh = growth inhibitors of tim10-1 mutant yeast. actives 2.2% (n = 330,000). S. cerevisiae tim10-1 ts strain growth, BacTiter-Glo, 24 h. inhibition, % at 20 µM;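 active means inhibition of at least 40%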;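 further: mutant grown at 25 °C; 0% = DMSO wells with yeast and 100% = wells holding no yeast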
ATG4B inh = blocks human ATG4B protease cleavage of LC3 substrate; inhibition, % at 8.33 µM; ATG4B cleavage of LC3-PLA2, NBD-HPC fluorescence, 1 h; Q9Y4P1; actives 0.51% (n = 340,000); AID 504462; in the data active means inhibition above about 40%
Target sequence (Q9Y4P1 whole entry, looked up): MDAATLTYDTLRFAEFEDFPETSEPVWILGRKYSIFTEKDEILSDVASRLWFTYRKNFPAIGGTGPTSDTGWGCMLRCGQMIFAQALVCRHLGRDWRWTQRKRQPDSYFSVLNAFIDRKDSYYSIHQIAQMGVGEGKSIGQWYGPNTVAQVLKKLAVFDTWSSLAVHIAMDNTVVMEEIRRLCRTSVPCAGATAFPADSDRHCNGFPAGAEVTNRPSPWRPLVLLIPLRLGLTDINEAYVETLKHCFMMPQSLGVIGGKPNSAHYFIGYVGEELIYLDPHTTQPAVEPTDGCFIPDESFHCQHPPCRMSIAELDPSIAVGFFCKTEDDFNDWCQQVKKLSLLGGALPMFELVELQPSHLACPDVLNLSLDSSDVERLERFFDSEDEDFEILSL
tim10-1 confirm = tim10-1 yeast growth inhibition, confirmed. shares compounds with tim10-1 inh. S. cerevisiae tim10-1 ts strain growth, BacTiter-Glo, 24 h. inhibition, % at 20 µM. actives 56% (n = 7,400);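 active means inhibition of yeast growth at or above a set limit in either of two repeat tests at 20 µM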;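 further: tim10-1 mutant grown at permissive 25 °C to find synthetic lethal compounds; 0% = DMSO yeast wells and 100% = medium wells without yeast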
* = called active by the depositor; / = no result shown; ! = not confirmed by another sample.

SMILES | PfHsp90 yeast 2 | SKKanGAS inh | tim23-1 inh | TIM10 inh | tim10-1 inh | ATG4B inh | tim10-1 confirm
CC(=O)c1csc(COc2cc(Cl)cc(Cl)c2)n1 | -16 | 0 | 16 | 6 | 3 | 11 | /
CCNC(=O)c1ccc(NC(=O)CC2SC(N3CCCCC3)=NC2=O)cc1 (stereo not given) | 13 | / | -8 | 7 | 16 | -7 | /
Cc1ccc(NC(=O)c2ncn(CCCN[C@H](C)c3cccc4ccccc34)n2)cc1C | -6 | / | / | / | / | -22 | /
N#Cc1cccc(-n2c(-c3ccccc3)nnc2-c2ccccc2)c1C#N | -5 | -11 | 42 | 20 | 46* | 5 | 35*
C=C(C)CN(CC)C(=O)CN1C(=O)NC2(CCc3ccccc32)C1=O (stereo not given) | 7 | -4 | -2 | -4 | 10 | 2 | /
Cc1ccc(S(=O)(=O)N2[C@@H](c3ccc(Cl)cc3)C(C(=O)O)=CC[C@H]2c2cccc(Cl)c2)cc1 | -14 | / | 34 | 18 | 27 | 7 | /
CCOc1ccc(/C=C2\SC(=O)N(CCNC(=O)CN3C(=O)NC4(CCCC4)C3=O)C2=O)cc1OC | -6 | 1 | 10 | 11 | 17 | -9 | /
CCCc1cc(-c2n[nH]c(=S)n2CC)cs1 | 23 | 0 | 40 | 38 | 29 | 1 | /
CN(C)S(=O)(=O)c1ccc(C(=O)NCc2cccs2)cc1 | / | 3 | 8 | -4 | -1 | 0 | /
O=C(/C=C/c1cccnc1)c1ccc(F)c(F)c1 | 5 | -4 | 33 | 18 | 40* | -8 | 26
CC(=O)c1cccc(NC(=S)NC(=O)Cc2ccc(Cl)cc2)c1 | -21 | -1 | 21 | 36 | 2 | -9 | /
COc1cc(NC(=O)c2ccc(C)cc2C)ccc1NC(=O)c1cccs1 | -8 | 7 | -1 | -9 | -12 | -3 | /
Cc1cc(C)n2nc(SCc3c(F)cccc3Cl)nc2n1 | -8 | 20 | 42 | 26 | 48* | -2 | 33*
O=C(CSCc1ccccc1Cl)NNC(=S)Nc1ccccc1 | 12 | -9 | 26 | 28 | 49* | 5 | 43*
C=COC(=O)CSc1snc(SCC(=O)OC)c1C#N | 5 | -4 | 31 | 14 | 43* | 7 | 7
CC1CCN(c2nc(NCc3ccco3)nc(N)c2[N+](=O)[O-])CC1 | 5 | 9 | 22 | -4 | 11 | 10 | /
Cc1ccc(C)c(NC(=O)CN2C(=O)CC(C)S(=O)(=O)c3ccccc32)c1 (stereo not given) | -7 | 1 | -5 | 2 | 0 | 2 | /
CCOC(=O)c1cccnc1SCC(=O)N(CC)c1cccc(C)c1 | / | -7 | 37 | 34 | 40* | -4 | 35*
CCc1nc2ccc(C(=O)NCc3ccc(C)o3)cc2nc1CC | -42 | -2 | 36 | 6 | 49* | 0 | 6
C=C(C)CSc1nncn1/N=C/c1ccc(OC)cc1 | 14 | -13 | 28 | 19 | 43* | -6 | 32*
Cc1ccc(-n2ncc3c(NCc4ccc5c(c4)OCO5)ncnc32)c(C)c1 | 8 | 19 | 9 | -11 | 41* | -6 | 2
CN1C(=O)C(=O)/C(=C(/O)c2ccccc2)C1c1ccc(Br)cc1 (stereo not given) | 20 | 7 | 14 | -12 | 6 | 6 | /
Oc1ccccc1-c1nc(NCc2cccnc2)c2ccccc2n1 | -10 | 17 | 46 | 27 | 49* | 36 | 57*
Nc1c(C(=O)Nc2ccccc2)c2nc3ccccc3nc2n1CCCN1CCOCC1 | 23 | 15 | -5 | 23 | 64* | -14 | 44*
COc1ccccc1C(=O)O/N=C(/c1ccncc1)c1ccc([N+](=O)[O-])cc1 | -13 | 6 | 36 | 30 | 47* | -11 | 26
SMILES | PfHsp90 yeast 2 | SKKanGAS inh | tim23-1 inh | TIM10 inh | tim10-1 inh | ATG4B inh | tim10-1 confirm
C/C(O)=C(\N=Nc1cc(C)ccc1O)C(N)=O | -5 | 17 | 17 | 19 | 22 | 7 | /
N#CCCN(Cc1ccccc1)C(=S)NC(=O)c1ccccc1 | -16 | -3 | 33 | 38 | 40* | 14 | 28
O=C(c1ccc(F)cc1)N1CCN(C(=O)c2cccnc2)CC1 | -8 | 0 | -11 | -13 | -4 | -4 | /
Cc1ccc(S(=O)(=O)N2CCC(C(=O)N[C@H](C(=O)NCc3ccco3)C(C)C)CC2)cc1 | / | -3 | 11 | -3 | 15 | -4 | /
O=C(O)c1nnn(-c2ccc(F)cc2F)c1-c1ccccc1 | 16 | 7 | 8 | 9 | -2 | 12 | /
O=C1CC(Sc2nnc(-c3ccccc3)o2)C(=O)N1c1ccccc1 (stereo not given) | 26 | -1 | 38 | 36 | 51* | -9 | 51*
Cc1ccc(S(=O)(=O)N2CCN(CC(O)COc3ccccc3)CC2)cc1 (stereo not given) | -28 | 8 | 22 | 6 | 10 | -8 | /
Cc1ccccc1CC1(CO)CCCN(C(=O)c2cc(Cl)ccc2F)C1 (stereo not given) | -42 | 30 | 30 | -5 | 42* | -8 | 32*
COc1ccccc1N(O)C1CC(=O)N(c2ccc(Br)cc2)C1=O (stereo not given) | / | 6 | 23 | 18 | 27 | 7 | /
CC(C)CC(COCc1cccc(Cl)c1)N1CCN(C(=O)c2ccc(C(F)(F)F)cc2)CCC1=O (stereo not given) | -43 | 9 | 28 | 23 | 49* | -12 | 25
COc1ccc2ccccc2c1/C=N/NC(=O)c1cccc(C)c1 | -8 | -5 | 26 | -11 | -19 | -7 | /
O=C(NC(=S)Nc1ccccc1N1CCCC1)c1ccc([N+](=O)[O-])cc1 | 20 | 6 | 49 | 34 | 57* | -6 | 42*
COc1ccc(NC(=O)CN(C)C(=O)c2cn(-c3ccccc3)nc2-c2ccc(Cl)cc2)cc1 | / | 22 | 36 | 14 | 41* | -10 | 20
COc1cc(CN2CC(=O)N(c3ccccc3Cl)C2=S)cc(OC)c1OC | 19 | 0 | 27 | 2 | 38 | -5 | /
COc1ccccc1C(=O)NC(=S)Nc1ccc(Cc2ccncc2)cc1 | -18 | 24 | 17 | 15 | 23 | 2 | /
Cc1ccc(S(=O)(=O)N2CCCCC2CCNC(=O)C(=O)NCc2ccco2)cc1 (stereo not given) | -13 | -17 | 37 | 1 | 42* | 0 | 13
COc1ccc(-n2c(/C=C3\C(=O)N(C)c4ccccc43)nc3ccccc3c2=O)cc1 | -15 | 10 | 33 | 12 | 24 | -4 | /
S=C(Nc1ccc(Oc2ccc(NC(=S)NC3CCCCC3)cc2)cc1)NC1CCCCC1 | -56 | 10 | 21 | 16 | 12 | 12 | /
COc1ccc(S(=O)(=O)NC(C)C(=O)NCc2cccnc2)cc1OC (stereo not given) | 7 | -5 | 11 | -6 | 8 | 6 | /
COc1cc(N=c2ssnc2Cl)c(OC)cc1Cl | 91*! | 0 | 45 | 13 | 42*! | -4 | 51*
CCOC(=O)c1c(NC(=O)/C=C/c2ccc(C)o2)sc(C)c1C | -15 | -13 | 14 | 13 | 46* | -5 | 24

Compound activity deposited in PubChem by several laboratories.
